Drawing on PubChem BioAssay AID777 (Sanford-Burnham Center for Chemical Genomics, 2007), this text covers inhibition for 97 molecules.

Screen size: about 96,000 compounds; about 19,000 (20%) were called active. These entries were drawn from the full list. A number with no mark means an inactive call.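 How the source made its calls: active means blocking of liver enzyme CYP2C9 beyond about 50% at 5 µM (limit read from the data); inactive means the rest.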

Chain of Cytochrome P450 2C9 (Homo sapiens) (P11712 whole entry, looked up): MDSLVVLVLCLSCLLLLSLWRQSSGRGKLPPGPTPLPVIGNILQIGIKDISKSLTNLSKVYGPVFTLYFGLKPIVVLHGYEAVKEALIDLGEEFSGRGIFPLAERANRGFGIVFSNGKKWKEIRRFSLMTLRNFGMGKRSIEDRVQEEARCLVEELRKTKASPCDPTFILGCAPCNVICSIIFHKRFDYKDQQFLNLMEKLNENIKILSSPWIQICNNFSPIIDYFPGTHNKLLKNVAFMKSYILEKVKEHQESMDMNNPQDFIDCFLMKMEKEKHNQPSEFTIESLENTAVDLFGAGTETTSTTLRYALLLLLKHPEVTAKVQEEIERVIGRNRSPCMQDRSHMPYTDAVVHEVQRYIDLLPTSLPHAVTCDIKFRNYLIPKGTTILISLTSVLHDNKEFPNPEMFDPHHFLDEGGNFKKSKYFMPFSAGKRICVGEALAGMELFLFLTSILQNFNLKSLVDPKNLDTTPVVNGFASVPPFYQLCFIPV

This assay addresses Cytochrome P450 2C9 (Homo sapiens) (UniProt P11712). The assay is described as follows: blockers of cytochrome P450 2C9 activity – biochemical, luminescence, ADME assay, primary screen (AID 777). Conditions: CYP2C9 Supersomes, luciferin-H conversion, at 5 µM, active compounds read high.
For orientation: inhibition means the drop in the measured response relative to a control, in per cent. Consider `CCc1ccc(NC(=O)CS(=O)CC(=O)NCCCc2ccccc2)cc1` (configuration not stated), for which the inhibition was 38.5%.
`N#C/C(=C1/CCCN1)c1ccccn1`: the inhibition was 7.3%.
In the case of `CC(Sc1nncn1C)C(=O)Nc1ccccc1-c1ccccc1` (configuration not stated), the inhibition is 15.8%.
For `COc1ccc(C2Nc3ccccc3C(=O)N2Cc2ccccc2)cc1Cn1nnc2ccccc21` (configuration not stated) the value was 93.5% (active); for `O=C(OCc1cn(-c2ccc(Cl)c(Cl)c2)nn1)c1ccccc1Cl`, -32.3%.
Consider `CCOc1ccc(C(=O)NC2CCN(S(=O)(=O)CC)CC2)cc1`, for which the inhibition was 2.4%.
For `Cn1c(C(=O)OC(C(=O)NC2CCCCC2)c2ccccn2)cc2sccc21` (configuration not stated) the value was -7.2%; for `Cc1cc(C)n(C(=O)c2ccc(C)c(S(=O)(=O)N3CCOCC3)c2)n1`, 66.3% (active).
Regarding `CN=C1SC(CC(=O)Nc2ccc(C(=O)O)cc2)C(=O)N1C` (configuration not stated), the inhibition was 8.3%.
Take `COCC(=O)Nc1nnc(COc2ccccc2)s1`: the inhibition was -2.1%.
The value for `CC(=O)OCc1cc2cc(C)ccc2[nH]c1=O` was -8%; that for `CC(C)(C)Oc1ncc(Br)c(OC(C)(C)C)n1` was -16.6%; that for `O=S(=O)(c1cccs1)N1CCN(Cc2ccccc2)CC1` was 69.5% (active).
The value for `CN(C)c1cc[n+](Cc2ccccc2)cc1` was 2.2%.
The value for `COc1ccccc1C(=O)N1CCNC(=O)C1CC(=O)Nc1ccc(Cl)cc1` (configuration not stated) was 27.9%; that for `COc1ccc(S(=O)(=O)N(CCCN2CCCC2=O)Cc2cc3c(C)ccc(C)c3[nH]c2=O)cc1` was 85.6% (active); that for `Cc1csc(NC(=O)NC2(C(F)(F)F)Oc3ccccc3O2)n1` was -6.5%.
For `Cc1ccccc1-c1nnn(CC(=O)c2ccc(S(=O)(=O)N3CCCC3)cc2)n1`, the inhibition was 9%.
The value for `CCOC(=O)C(C)Sc1nc2ccccc2c(=O)n1CC1CCCCC1` (configuration not stated) was 78.8% (active); that for `CCCSc1nc(NCc2ccco2)c2c3c(sc2n1)COC(C)(CC)C3` (configuration not stated) was 45.6%.
For `CCOC(=O)CSc1nnc(CNC(=O)c2ccco2)n1-c1ccc(F)cc1` the value was -0.1%; for `O=C(Nc1cccc2c1CCCC2)C1CCN(C(=O)NC2CCCCC2)CC1`, 1.9%.
The value for `CC1(C)CC(=O)c2sc(N)nc2C1` was 12.9%.
As to `COc1ccccc1NC(=O)CSc1nnc(Cn2nnc(-c3ccccc3)n2)n1-c1ccccc1`, the inhibition was 40.2%.
The value for `Cc1cc(NCc2ccco2)n2c(nc3ccccc32)c1C#N` was 20.4%.
For `COC(=O)c1ccc(NC(=O)c2ccccc2NS(=O)(=O)c2ccccc2)cc1` the value was 96.1% (active); for `CCCC(=O)N=c1sc2cccc(F)c2n1C`, 14.7%; for `COc1cccc(C(=O)Nc2c3c(nn2-c2cccc(C)c2C)CS(=O)(=O)C3)c1OC`, -6.7%.
For `O=C(NCCCN1CCN(Cc2ccccc2)CC1)C1CCN(S(=O)(=O)N2CCCC2)CC1`, the inhibition was 1.8%.
For `CNC(=O)CSc1nnc(CCc2ccccc2)n1-c1ccccc1` the value was -17.6%; for `COc1ccc(Nc2oc(-c3ccccc3Cl)nc2C#N)cc1`, 47%.
For the molecule `COc1ccc(C2C(C#N)=C(N)Oc3cc(N)ccc32)cc1OC` (configuration not stated), the inhibition is 85.7% (active).
In the case of `O=C(O)c1cccc2c1C(=O)N(C1CCCCC1)C2`, the inhibition is -13.9%.
The value for `c1ccc(-n2nnnc2NC2CCCCCC2)cc1` was 24%; that for `Cn1cnc2c1c(=O)n(Cc1c(Cl)cccc1Cl)c(=O)n2C` was 32.6%; that for `COc1ccc(C(=O)Nc2ccccc2C(=O)N/N=C/c2ccc(O)c(OC)c2)cc1` was 73.4% (active).
As for `COc1ccc(C(=O)NC(=S)Nc2ccccc2N2CCN(S(C)(=O)=O)CC2)cc1OC`, the inhibition is 54.8% (active).
Take `CC1(C)C/C(=C(/C#N)C(N)=O)CCO1`: the inhibition is -18.3%.
The value for `CCN(CC)C(=O)CSc1nnc(-c2ccc(S(=O)(=O)NCc3ccccc3Cl)cc2)o1` was 25.8%.
The value for `CN1/C(=c2/s/c(=C3/C(=O)N(c4ccccc4)NC3=Nc3ccccc3)n(C)c2=O)C(C)(C)c2ccccc21` was 19%; that for `CC1CSc2nnc(CCc3ccccc3)n21` (configuration not stated) was -10.1%.
For `CCCN(CCC)CCNC(=O)c1cc2c(C)nc3ccccc3c2o1` the value was 8.6%.
For the molecule `CCSc1nnc(NC(=O)c2ccc(C)cc2)s1`, the inhibition was 38%.
With `N#C/C(=C/c1ccc(Cl)cc1)NC(=O)c1ccccc1`, the inhibition is 40.8%.
For `CN(C)c1ccnc2sc3c(=O)n(Cc4ccccc4)cnc3c12` the value was 49.6%.
The value for `O=C(c1ccccc1)c1cc(-c2ccccn2)c(N2CCOCC2)s1` was 25%; that for `O=C(CCn1c(=O)[nH]c2ccccc2c1=O)NCCCN1CCN(c2cccc(Cl)c2)CC1` was 29.1%.
For `O=C(Cn1nnc(-c2ccccc2)n1)NCc1ccc2c(c1)OCO2`, the inhibition is 50.4% (active).
The value for `COc1ccc(N2C(=O)C3CCCN3C2c2cc(OC)c(OC)cc2OC)cc1` (configuration not stated) was -1.9%; that for `C=CCNC(=O)CCCC(=O)NCC=C` was 8.2%.
For `O=C(Nc1ccc(Br)cc1)c1cccc(NC(=O)C2C3CC4OC(=O)C2C4C3)c1` (configuration not stated) the value was 66.4% (active).
The value for `COC(=O)C1=C(C)Nc2ncnn2C1c1cccnc1` (configuration not stated) was -19.5%.
Turning to `CC(C)[C@H](NC(=O)Nc1ccc(S(N)(=O)=O)cc1)C(=O)O`, the inhibition was -7.3%.
The value for `COc1ccc(OCCCC(=O)Oc2ccc(OC)cc2)cc1` was 11.2%.
Consider `CC1CCN(c2nc3c(c(=O)[nH]c(=O)n3C)n2CCCc2ccccc2)CC1`, for which the inhibition is 40.9%.
For `COC(=O)c1nc(NC(=O)c2ccccc2)n[nH]1` the value was 0.3%; for `CCOC(=O)c1cc2ccccc2nc1C`, -27.3%; for `Fc1ccc(-c2ccc(-c3nn4c(-c5ccco5)nnc4s3)o2)cc1`, 7.3%.
The value for `N#Cc1c(NC(=O)CCCN2C(=O)c3ccccc3C2=O)oc(-c2ccccc2)c1-c1ccccc1` was 50.3% (active).
For `N#Cc1nc(COc2ccc(Cl)cc2)oc1N1CCCC1` the value was 39.8%; for `COc1ccccc1CNCc1cccs1`, 18.8%.
Take `COc1ccc(NCc2nnc(SCc3ccccc3)n2-c2ccc(OC)cc2)cc1`: the inhibition is 59.6% (active).
The value for `N#CC1=C(N)Oc2n[nH]c(CSc3ccccc3)c2C12C(=O)Nc1ccccc12` (configuration not stated) was 24.3%; that for `COc1ccc(C(=S)Nc2ccccc2)cc1` was 15%; that for `CCC(C)NC(=O)C1CCCN(C(=O)NC2CCCCC2)C1` (configuration not stated) was 19.9%.
For `CC(C)(C)c1ccc(NC(=O)NCc2ccco2)cc1` the value was -17.8%; for `CCOc1ccc(S(=O)(=O)NCCSc2ccccc2)cc1`, 75.7% (active).
For `C/C(N)=C(\C#N)C(=O)NCCc1ccccn1` the value was -7.1%; for `Cn1cnc([N+](=O)[O-])c1Sc1ccccc1`, 8.6%; for `O=C(O)c1cc2ccccc2c(=O)s1`, -1.7%.
Take `CNC(=S)NNC(=O)c1sccc1OCc1ccccc1`: the inhibition is 12.2%.
On to `Cc1c(-c2ccccc2)cn2c1-c1ccc(C)n1CC2`, for which the inhibition is -10.8%.
On to `O=C(O)c1ccc(-n2cccc2)cc1O`, for which the inhibition was 4.7%.
For `CCOc1ccc(NC(=O)N(CC(C)C)CC(C)C)cc1` the value was 6.8%; for `C=CC[n+]1c(-c2ccc(C)cc2)csc1NNC(=O)Nc1ccccc1`, 8.5%.
`O=C(Nc1cccn(Cc2c(Cl)cccc2Cl)c1=O)c1ccc(Cl)cc1`: the inhibition is 71.8% (active).
The value for `CCOC(=O)CN1C(=O)C(=O)c2cc(C)ccc21` was 8.3%; that for `CCCc1ccc(-c2csc(NC(=O)Cc3cccs3)n2)cc1` was 42.2%.
The value for `Cc1[nH]c2ccccc2c1C(=O)CSCC(=O)O` was -30.3%.
For `CCOC(=O)CSc1nc2c(c(=O)n(C)c(=O)n2C)n1Cc1ccccc1F` the value was 60.5% (active); for `CCOc1ccccc1N(CC(=O)Nc1ccccc1C(=O)OC)S(C)(=O)=O`, 6.7%.
For `O=C(NCCCN1CCOCC1)c1cc2c(s1)CCC2`, the inhibition was -6.3%.
For `CCOC(=O)N1CCN(Cc2oc(CO)cc(=O)c2O)CC1` the value was -4.5%; for `CCc1cc(C(c2ccccc2OC)N2CCOCC2)c(NC(=O)c2ccccc2)s1` (configuration not stated), 85.2% (active); for `Cc1ccccc1Nc1nnc(C)c(=O)[nH]1`, 2.7%.
The value for `CC1(C)Cc2cccc(OCC(N)=O)c2O1` was -6.4%; that for `CCOC(=O)N1CCN(C(=O)CNC(=O)Cc2ccc(Cl)cc2)CC1` was 10.1%.
The value for `CCOC(=O)c1[nH]c(C)c(C(=O)OCC(=O)N2c3ccccc3CC2C)c1C` (configuration not stated) was 10.7%; that for `Fc1cnc(N2CCOCC2)nc1NCc1ccccc1` was -1.5%; that for `CC(C)c1cc(C(N)=O)c(NC(=O)c2cccc(COc3ccc(Br)cc3)c2)s1` was 56.1% (active).
Consider `CC(C)c1nnc(NC(=O)C2CCCN2S(=O)(=O)c2ccc(Cl)cc2)s1` (configuration not stated), for which the inhibition is 86.2% (active).
For `Cc1ccc(S(=O)(=O)NCc2csc(C)n2)c(C)c1` the value was 9.2%.
Turning to `Cc1noc(C)c1C(=O)OCC(=O)/C=C1\N(C)c2ccccc2C1(C)C`, the inhibition was 55.7% (active).
For `CCN1CCN(Cc2c(O)ccc3c(=O)c(-c4ccc(OC)c(OC)c4)c(C(F)(F)F)oc23)CC1` the value was 8.1%.
Take `CCOC(=O)c1[nH]cnc1C(=O)NC1CCCCC1`: the inhibition is 28.5%.
The value for `CCCc1cc(-c2n[nH]c(=S)n2Cc2ccccc2)cs1` was 38.6%.
The value for `Cc1ccccc1-n1nc(C)c2cc(C(=O)NC3CC3)sc21` was 37.1%.
